Experimental data: ChEMBL document CHEMBL1201862, “PubChem BioAssay data set” (2004)
The whole screen tested about 310,000 compounds, of which about 11,000 (3.5%) were called active. Not shown: some 8% with an inconclusive outcome. No cut-off for these calls is given here. This excerpt belongs to a sample that is enriched for actives.

These compounds were tested against Nuclear receptor ROR-gamma (Mus musculus) (UniProt P51450) (assay: VP16 counterscreen qHTS for inhibitors of ROR gamma transcriptional activity.).
Type: functional

Chain of Nuclear receptor ROR-gamma (Mus musculus) (P51450 whole entry): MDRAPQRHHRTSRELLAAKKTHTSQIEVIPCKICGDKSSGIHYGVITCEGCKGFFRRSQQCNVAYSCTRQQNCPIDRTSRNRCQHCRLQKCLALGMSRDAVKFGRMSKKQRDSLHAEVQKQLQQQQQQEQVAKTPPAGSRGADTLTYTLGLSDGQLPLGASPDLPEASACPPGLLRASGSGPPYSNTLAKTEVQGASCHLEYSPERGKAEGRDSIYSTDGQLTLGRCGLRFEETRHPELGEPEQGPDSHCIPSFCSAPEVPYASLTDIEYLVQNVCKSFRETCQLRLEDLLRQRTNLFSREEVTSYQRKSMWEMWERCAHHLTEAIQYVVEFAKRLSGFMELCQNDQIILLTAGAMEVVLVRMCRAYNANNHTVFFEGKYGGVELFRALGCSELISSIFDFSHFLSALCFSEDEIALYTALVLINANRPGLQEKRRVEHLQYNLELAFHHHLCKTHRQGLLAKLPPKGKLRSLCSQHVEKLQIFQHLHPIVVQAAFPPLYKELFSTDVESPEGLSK

Potency, active:
Cc1ccc(-n2c(C)cc(C(=O)COC(=O)c3cccnc3O)c2C)cc1 224 µM, COc1cccc2sc(Nc3nc(-c4ccccn4)cs3)nc12 355 µM, O=C(NC1CCCCCCC1)C1CCN(c2nc3ccccc3o2)CC1 631 µM, O=C(N/N=C(\c1ccccc1)c1cccnc1)c1cccc(F)c1 891 µM, O=C(Oc1c(Cl)cc(Cl)c2cccnc12)c1cccc([N+](=O)[O-])c1 200 µM
